# In publication PMC5540273 (PLoS ONE, 2017):
# Key:
# TIE2 = test system: T1, TIE2
# T1 construct: gene TEK
# 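Note: kd values determined as follow-up on hits from a single-replicate KINOMEscan panel screen.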
compound,measurement,setting,value
Cl.O=S(=O)(c1cccc(F)c1)c1ccc(Nc2ncnc3cc(Br)sc23)cc1Cl [GSK306886],Kd,SRPK1,> 10000 nM
Cn1cc(-c2ccc3c(c2)CCN3C(=O)Cc2cccc(C(F)(F)F)c2)c2c(N)ncnc21 [GSK2606414],Kd,SRPK3,> 10000 nM
Cc1ccc(C)c(NC(=O)NCCNc2ccnc(Nc3ccc(F)cc3)n2)c1 [GSK1379878],Kd,STK16,> 10000 nM
c1ccc(-c2ccc3c(-c4ccnc(Nc5ccc6c(c5)OCCO6)n4)cnn3n2)cc1 [GW818941],Kd,STK16,620 nM
Cl.Cl.c1ccc(-c2cc3ccncc3cc2OC2CCNCC2)cc1 [GSK1122999],Kd,STK33,> 10000 nM
same,Kd,STK36,> 10000 nM
CCc1nc(-c2cccc(N(C)S(=O)(=O)c3ccccc3)c2)c(-c2ccnc(Nc3ccc(N4CCN(C(C)=O)CC4)nc3)n2)s1 [GSK1645895],Kd,STK36,56 nM
Cn1ccc2ncnc(Nc3ccc(Oc4cccc(Cl)c4)c(Cl)c3)c21,Kd,TEC,> 10000 nM
Cc1ccc(O)cc1Nc1cc(C(F)(F)F)nc2ccc(-c3ccncc3)cc12 [GW630823],Kd,TEC,> 10000 nM
CS(=O)(=O)CCNCc1nc(-c2ccc3ncnc(Nc4ccc(OCc5cccc(F)c5)c(Cl)c4)c3c2)cs1.Cl [GW583340],Kd,TESK1,> 10000 nM
O=C(c1ccc(-c2cc(-c3c[nH]nc3-c3ccccn3)ccn2)cc1)N1CCCC1 [GW792479],Kd,TGFBR1,170 nM
FC(F)(F)c1ccc(-c2cc(-c3c[nH]nc3-c3ccccn3)ccn2)cc1 [GW599550],Kd,TGFBR1,220 nM
Clc1ccc(-c2cc(-c3c[nH]nc3-c3ccccn3)ccn2)cc1 [GW681251],Kd,TGFBR2,530 nM
CC(C)N1CCC(n2cnc(-c3ccc(F)cc3)c2-c2ccnc(N)n2)CC1 [SB-223132],Kd,TIE2,> 10000 nM
